Among the data in PubChem BioAssay AID1851 (National Center for Advancing Translational Sciences (NCATS), 2009) are AC50 and activity, negative = inhibition values, retold here.

SMILES strings stand for the structures. “And” between values parts separate entries of the source, which are not always exact repeats. Identical values can stand only once. Out of some 16,000 compounds screened, about 5,700 (36%) were called active. About 24% were inconclusive and are not listed. The list shows a part of the results. Unmarked numbers belong to inactive results. Calls come from the whole dose curve; as a rule, active = well fitted curve in the direction sought with a large enough effect; inconclusive = small, poorly fitted or top-dose-only effect, or effect the other way; inactive = no such curve, though single readings can be large or run the other way.
% is set by controls: 0 for no effect and ±100 for the full control effect.

This experiment deals with Cytochrome P450 1A2 (Homo sapiens) (UniProt P05177). Nature of the experiment: Cytochrome panel assay with activity outcomes. The settings on record: recombinant CYP, pro-luciferin dealkylation, luminescence, p450-cyp1a2; series mostly up to 57.1 µM.
Chain of Cytochrome P450 1A2 (Homo sapiens) (P05177 whole entry, looked up): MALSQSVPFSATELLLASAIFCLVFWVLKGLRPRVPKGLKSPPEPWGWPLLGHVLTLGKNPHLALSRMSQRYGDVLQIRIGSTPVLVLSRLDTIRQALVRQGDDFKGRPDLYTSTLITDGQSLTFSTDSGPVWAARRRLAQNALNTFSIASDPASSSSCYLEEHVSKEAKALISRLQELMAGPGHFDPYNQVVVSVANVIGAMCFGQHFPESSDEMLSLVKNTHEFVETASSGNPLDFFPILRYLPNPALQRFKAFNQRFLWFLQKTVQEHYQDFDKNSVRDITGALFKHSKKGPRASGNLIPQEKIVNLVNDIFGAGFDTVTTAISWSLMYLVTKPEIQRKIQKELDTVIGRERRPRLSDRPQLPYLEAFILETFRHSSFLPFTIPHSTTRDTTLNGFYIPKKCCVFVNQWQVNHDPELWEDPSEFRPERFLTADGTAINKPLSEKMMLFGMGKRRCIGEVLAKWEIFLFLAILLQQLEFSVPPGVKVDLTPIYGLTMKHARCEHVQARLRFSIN
What is called AC50 is the concentration giving half of the maximal activity seen. With `CCn1c(SCC(=O)Nc2sc3c(c2C#N)CCC(C(C)(C)C)C3)nnc1-c1ccco1` (configuration not stated), the AC50 entry was “inactive”. Still for that read-out and setting: as for `O=[N+]([O-])C(/C=C(\Cl)[N+](=O)[O-])=C1N(Cc2ccc(Cl)nc2)CCN1Cc1ccc(Cl)nc1`, the entry is “inactive”; as for `O=c1sc2ccccc2n1CCCOc1ccccc1`, 15800 nM (active); as for `O=C(O)c1ccccc1/C=N\N=C1c2ccccc2-c2ccccc21`, 316 nM (active).

For `O=S1(=O)C=C(N2CCOCC2)c2ccccc21`, the AC50 was 14100 nM (active). As for `C/C(CC(=O)NCCCN1CCOCC1)=N\NC(=O)COc1ccc(Cl)cc1`, the AC50 was 2510 nM (active). Take `Cc1ccc(-c2noc(CN3CCN(C(c4ccccc4)c4ccccc4)CC3)n2)cc1`: the AC50 entry was “inactive”. Same read-out and setting: in the case of `CCCCCCCCC(=O)N/N=C/c1ccccn1` it was 4470 nM (active); in that of `CCc1c2c(nc3cccc(SC)c13)COC2`, 2510 nM (active). Take `Nn1nnc2ccccc21`: the AC50 is 12600 nM (active). On the same count and under the same terms, in the case of `Clc1cccc(Nc2nnc(-c3ccccc3)c3ccccc23)c1` it was 1260 nM (active). Still for that read-out and setting: as for `CC(=O)Nc1ccc(S(=O)(=O)NCC2CCC(C(=O)N3CCN(c4ccccn4)CC3)CC2)cc1` (configuration not stated), the entry is “inactive”; as for `CCN1C(=O)N[C@@H](c2ccccc2)C1=O`, “inactive”. Same read-out and setting: in the case of `CCOC(=O)Cc1csc(NC(=O)c2ccc(S(=O)(=O)N3CCCCC3)cc2)n1` it was 15800 nM (active); in that of `Cc1cccc(C)c1NC(=O)CS(=O)CC(=O)Nc1ccc(F)cc1F` (configuration not stated), “inactive”; in that of `Cc1[nH]nc(Nc2ccccc2)c1[N+](=O)[O-]`, 1000 nM (active). Regarding `COCCNc1nc(-c2cccc(OC)c2)nc2ccccc12`, the AC50 was 200 nM (active). Still for that read-out and setting: in the case of `COc1cccc(/C=N/NC(=O)CO/N=C(\C)c2cccs2)c1OC` it was 1410 nM (active); in that of `CCN(C(=O)CSc1nc2cc(C(=O)OC)ccc2c(=O)n1Cc1ccco1)c1cccc(C)c1`, 2510 nM (active). As for `COc1ccc(-n2nc(C(=O)NCC(=O)Nc3ccccn3)c3ccccc3c2=O)cc1`, the AC50 entry is “inactive”.

In the case of `O=c1[nH]c2cc(Br)cnc2nc1/C=C(\O)c1ccc(F)cc1`, the AC50 is 398 nM (active).

As to `CN(C)CCNCCN`, the activity, negative = inhibition was -0.129% [at 11.4 µM]. Take `CC(C)=NOCc1ccc(-c2cn([C@@H]3COC[C@@H]3O)nn2)cc1`: the activity, negative = inhibition is -5.29% [at 11.4 µM].

In the case of `COc1ccc2c(Cc3c4ccccc4cc4ccccc34)cncc2c1O`, the AC50 is 126 nM (active). Same read-out and setting: as for `CNC(=O)[C@@H]1O[C@@H](n2cnc3c(N)ncnc32)[C@@H](O)[C@H]1O`, the entry is “inactive”. As for `COc1cc2c3cc1Oc1cc(ccc1O)C[C@@H]1c4c(cc(OC)c(O)c4Oc4ccc(cc4)C[C@H]3[N+](C)(C)CC2)CC[N+]1(C)C`, the activity, negative = inhibition was -5.47% [at 11.4 µM].

With `CC1(C)OC(C(N)=O)C(C(N)=O)O1` (configuration not stated), the AC50 result was “inactive”. With `NCCSS(=O)(=O)CCN`, the activity, negative = inhibition was -17.1% [at 2.29 µM]. With `CCN(CC)S(=O)(=O)c1ccc2c(c1)nc(SCC(=O)N1CCOCC1)n2-c1ccccc1OC`, the AC50 result is “inactive”.

For the molecule `NC(N)=Nc1ccc(-c2ccc(N=C(N)N)cc2)cc1`, the activity, negative = inhibition is -1.39% [at 11.4 µM].

As to `CC(=O)c1cccc(NC(=O)c2csc(-n3nc(C)cc3C(F)(F)F)n2)c1`, the AC50 was 3160 nM (active). `COc1ccc(/C=C(/NC(C)=O)C(=O)O)cc1`: the AC50 result is “inactive”. For `Cc1cccc(OC(=O)CN2C(=O)C3C4CCC(C4)C3C2=O)c1C` (configuration not stated), the AC50 is 12600 nM (active). Regarding `O=C(c1cc(C(F)(F)F)cc(C(F)(F)F)c1)N1CCC2(CC1)CN(c1ccccc1)C2`, the AC50 result is “inactive”. `C[C@H](O/N=C1/[C@H]2O[C@@H]2[C@@H](O)[C@H]2[C@H]1CCn1c(=O)n(-c3ccccc3)c(=O)n12)c1cn([C@H](CO)Cc2ccccc2)nn1`: the activity, negative = inhibition was -6.4% [at 11.4 µM] and 3.91% [at 11.4 µM]. With `Cc1noc(C)c1C(=O)N1CCC2(CC1)CN(c1ncccn1)C2`, the AC50 entry is “inactive”. The same measure, in the same setting: in the case of `CC(/C=C/c1ccccc1)=N/NC(=O)CNC(=O)c1ccc2c(c1)OCO2` it was 2240 nM (active); in that of `COc1ccccc1-c1nc(NCc2ccccc2)c2ccccc2n1`, 398 nM (active). On the same count and under the same terms, in the case of `CCCCCCCCC(=O)N/N=C/c1cccc(Br)c1` it was 891 nM (active); in that of `Cc1ccc(N=Nc2ccc(N)cc2C)c(S(N)(=O)=O)c1`, 501 nM (active). Take `FC(F)(F)c1ccc(/C=N/N2CCN(Cc3cccc4ccccc34)CC2)cc1`: the AC50 result is “inactive”. On the same count and under the same terms, in the case of `O=S(=O)(Nc1ccc(Cc2ccncc2)cc1)c1ccc(Br)cc1` it was 44.7 nM (active); in that of `O=C(CCN1C(=O)/C(=C/c2cccc(Br)c2)SC1=S)NNC(=O)c1cccnc1`, “inactive”. Regarding `CCOCC(=O)Nc1c(C(=O)Nc2ccccc2OC)oc2ccccc12`, the AC50 is 398 nM (active). On the same count and under the same terms, in the case of `C[C@@]12CC[C@@H]3c4ccc(O)cc4CC[C@H]3[C@H]1C[C@@H](O)[C@H]2O` it was “inactive”; in that of `Cc1ccc2nc(N/N=C\c3cccc(C)n3)cc(C)c2c1`, 631 nM (active). On the same count and under the same terms, as for `CN1CCC2(CC1)CCN(S(=O)(=O)c1ccccc1)CC2`, the entry is “inactive”; as for `CC1=CC(=C2C(=O)c3ccccc3C2=O)C=C(C)N1Cc1ccco1`, 1580 nM (active). On the same count and under the same terms, as for `CC(=O)SC[C@@H](Cc1ccccc1)C(=O)NCC(=O)OCc1ccccc1`, the figure is 2510 nM (active); as for `CC(C)NC(=O)N1CC2(CCN(S(=O)(=O)c3ccccc3)CC2)C1`, “inactive”; as for `Cn1c(=O)cc(OCCCC(=O)Nc2cccnc2)c2ccccc21`, 2000 nM (active). With `C[C@@H]1CCCN(C[C@@H](O)CN2CCCc3ccccc32)C1`, the activity, negative = inhibition was -10.7% [at 11.4 µM].

Regarding `O=C(c1cc(C(F)(F)F)cc(C(F)(F)F)c1)N1CCC2(CCN(Cc3nccs3)CC2)CC1`, the AC50 result was “inactive”. Still for that read-out and setting: as for `O=[N+]([O-])c1ccccc1N/N=C/c1c[nH]c2ccccc12`, the figure is 5620 nM (active); as for `CCN(CC)C(=O)C1CCN(S(=O)(=O)c2ccc3oc4ccccc4c3c2)CC1`, “inactive”; as for `CN(CCCNC(=O)c1cccn2c(=O)c3ccccc3nc12)Cc1ccccc1`, 14100 nM (active). The same measure, in the same setting: as for `S=C(S)O[C@@H]1C[C@@H]2C[C@H]1[C@@H]1CCC[C@H]21`, the entry is “inactive”; as for `CN(C)c1ccc(-c2nc3n(n2)C(c2cccnc2)C2=C(CC(C)(C)CC2=O)N3)cc1` (configuration not stated), 3160 nM (active); as for `O=C1Nc2ccccc2Nc2ncccc21`, 2240 nM (active). As for `CN(Cc1ccco1)c1ncncc1-c1ccoc1`, the AC50 was 15800 nM (active). On the same count and under the same terms, in the case of `CN1CCC2(CC1)CCN(C(=O)c1cc(C(F)(F)F)cc(C(F)(F)F)c1)CC2` it was “inactive”. On the same count and under the same terms, as for `Cc1cccc(OCC(=O)NNC(=O)CSc2ncc(C#N)c(N)n2)c1`, the entry is “inactive”; as for `O=C(Cn1nc(C(F)F)cc1C(F)F)N/N=C/c1ccc2c(c1)OCO2`, 891 nM (active). The same measure, in the same setting: as for `CCSc1nnc(-c2ccccc2NC(C)=O)c(=O)[nH]1`, the entry is “inactive”.

`CO[C@@H]1COC(=O)[C@H]2CCCN2C(=O)[C@@H](C)COC(=O)C/C=C\[C@H]1C`: the activity, negative = inhibition is 1.25% [at 11.4 µM]. As for `COc1cccc(C(=O)Nc2cc(C(F)(F)F)ccc2Cl)c1`, the AC50 was 2510 nM (active). On the same count and under the same terms, in the case of `O=C(c1ccccc1)c1ccc2nc(-c3ccc(NC(=O)c4ccccc4Br)cc3)[nH]c2c1` it was 8910 nM (active); in that of `Cc1ccc(OC(=O)c2oc3ccc(F)cc3c2C)c(C)c1`, 2510 nM (active).

Regarding `CNc1ncnc2c1ncn2[C@@H]1O[C@H](CO)[C@@H](O)[C@@H]1O`, the activity, negative = inhibition is 13.3% [at 25.6 µM]. As for `O=c1c(-c2ccc(F)cc2)nc2cnc(N3CCOCC3)nc2n1C1CC1`, the AC50 entry is “inactive”. The same measure, in the same setting: in the case of `O=C(NNC(=O)c1ccccc1)C(=O)N1CCCCC1` it was “inactive”; in that of `C/C(=N\NC(=O)c1cccc(F)c1)c1ccc(Br)s1`, 631 nM (active); in that of `COc1cccc(-c2ccc3ncnc(NC4CCNCC4)c3c2)c1`, 20000 nM (active). On the same count and under the same terms, in the case of `CC(C)(C)c1ccc(C(=O)N2CCC(C(=O)NCCC3=CCCCC3)CC2)cc1` it was “inactive”; in that of `CS(=O)(=O)N(Cc1cc2ccccc2[nH]c1=O)C1CCCCC1`, “inactive”; in that of `COc1ccccc1-c1nc(NCc2cnc(C)cn2)c2ccccc2n1`, 5010 nM (active). Same read-out and setting: as for `O=C(Nc1c(C(=O)N2CCOCC2)cnn1-c1ccccc1)c1ccco1`, the entry is “inactive”; as for `O=C1C(CCS(=O)c2ccccc2)C(=O)N(c2ccccc2)N1c1ccccc1` (configuration not stated), “inactive”; as for `O=C(CCN1CCN(c2ccccc2F)CC1)Nc1ccccc1F`, “inactive”. Take `COc1ccccc1CNc1nc(-c2cccnc2)nc2ccccc12`: the AC50 is 1000 nM (active). Still for that read-out and setting: as for `O=C(CCN1C(=O)c2ccccc2C1=O)NC(=S)Nc1cccc(Cl)c1`, the figure is 3160 nM (active). As for `O=C(CSc1nc2ccccc2s1)c1sc2sc3ccccc3[n+]2c1O`, the AC50 was 5010 nM (active).

`Clc1ccccc1-c1nc(-n2ccnc2)c2ccccc2n1`: the AC50 is 158 nM (active). In the case of `CN=C(NC#N)NCCSC[C@H]1N=CN=C1C`, the AC50 result is “inactive”. As to `COC(=O)[C@H](CCSC)NC(=O)C/C=C\[C@@H](C)CO`, the activity, negative = inhibition is 2.44% [at 11.4 µM]. For the molecule `COc1ccc(NC(=O)NCc2cccn2C)c(OC)c1`, the concentration at half-maximal activity (AC50) was 15800 nM (active). As to `COc1ccccc1-c1ccc2ncnc(NCc3ccccc3)c2c1`, the AC50 was 2000 nM (active).
